Experimental data reported in the supplement of paper PMC6555819.

Experiments:
Assay in all cases: PBM binding z-score (relative to random genomic background probes); higher = stronger binding; sequences stand for … in GC…GCGATTGACAGCGTAGAATGAAGG
[1] = system: PPARg:RXRa DBDmut IVT, anti-RXR (DBD mutation: RXRa K156A/R161A, NR concentration 270 nM, RXRa partner concentration 90 nM)
In short: (§1)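 Ligand-free nuclear receptor dimers were bound for 1 h to custom Agilent 4×180K protein-binding microarrays. Detection used antibodies against each partner (one per run). Binding z-scores rest on regression-normalized fluorescence, with random background probes as the reference.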

[2] = system: PPARg:RXRa IVT, anti-PPARg (NR concentration 270 nM, RXRa partner concentration 90 nM)
In short: as §1

[3] = system: PPARg DBDmut:RXRa IVT, anti-PPARg (DBD mutation: PPARg1 K132A/R137A, NR concentration 270 nM, RXRa partner concentration 90 nM)
In short: as §1

[4] = system: PPARg DBDmut IVT, anti-PPARg (DBD mutation: PPARg1 K132A/R137A, NR concentration 270 nM)
In short: as §1

[5] = system: PPARg homodimer (NR concentration 180 nM)
In short: as §1

[6] = system: PXR:RXRa (NR concentration 270 nM, RXRa partner concentration 90 nM)
In short: as §1

[7] = system: PXR homodimer (NR concentration 270 nM)
In short: as §1

[8] = system: RARa:RXR (NR concentration 270 nM, RXRa partner concentration 90 nM)
In short: as §1

[9] = system: RARa homodimer (NR concentration 270 nM)
In short: as §1

[10] = system: RARb:RXRa (NR concentration 270 nM, RXRa partner concentration 90 nM)
In short: as §1

[11] = system: RARb homodimer (NR concentration 270 nM)
In short: as §1

[12] = system: RARg:RXRa (NR concentration 270 nM, RXRa partner concentration 90 nM)
In short: as §1

[13] = system: RARg homodimer (NR concentration 270 nM)
In short: as §1

[14] = system: RXRa DBDmut IVT, anti-RXR (DBD mutation: RXRa K156A/R161A, NR concentration 90 nM)
In short: as §1

[15] = system: RXRa homodimer (NR concentration 180 nM)
In short: as §1

[16] = system: THRa:RXRa (NR concentration 90 nM, RXRa partner concentration 90 nM)
In short: as §1

[17] = system: THRa homodimer (NR concentration 90 nM)
In short: as §1

[18] = system: VDR homodimer (NR concentration 270 nM)
In short: as §1

AGTCAAAGTTCACTAGGCAACGTAAGATTCAGCT
PBM binding z-score [1]: 1.55
PBM binding z-score [2]: 3.93
PBM binding z-score [3]: 1.31
PBM binding z-score [4]: 0.663
PBM binding z-score [5]: 1.75
PBM binding z-score [6]: 3.81
PBM binding z-score [7]: 2.09
PBM binding z-score [8]: 3.04
PBM binding z-score [9]: 0.611
PBM binding z-score [10]: 4.78
PBM binding z-score [11]: 3.63
PBM binding z-score [12]: 4.84
PBM binding z-score [13]: 5.8
PBM binding z-score [14]: 4.16
PBM binding z-score [15]: 3.89
PBM binding z-score [16]: 1.4
PBM binding z-score [17]: -0.365
PBM binding z-score [18]: 3.61

CCTACTGGGCCATTCAGAGGTCACTGATCATATG
PBM binding z-score [1]: 4.42
PBM binding z-score [2]: 4.67
PBM binding z-score [3]: 0.462
PBM binding z-score [4]: 0.235
PBM binding z-score [5]: 1.87
PBM binding z-score [6]: 3.96
PBM binding z-score [7]: 0.772
PBM binding z-score [8]: 4.08
PBM binding z-score [9]: 0.335
PBM binding z-score [10]: 3.37
PBM binding z-score [11]: 4.51
PBM binding z-score [12]: 4.5
PBM binding z-score [13]: 3.57
PBM binding z-score [14]: 0.354
PBM binding z-score [15]: 3.71
PBM binding z-score [16]: 3.48
PBM binding z-score [17]: 1.72
PBM binding z-score [18]: 1.85

CGTCAAAGTTCAAGGTAAAGTAACAGAAAGCAGC
PBM binding z-score [1]: 0.433
PBM binding z-score [2]: 1.82
PBM binding z-score [3]: 0.69
PBM binding z-score [4]: 0.346
PBM binding z-score [5]: 2.5
PBM binding z-score [6]: 3.99
PBM binding z-score [7]: 2.2
PBM binding z-score [8]: 3.47
PBM binding z-score [9]: 1.3
PBM binding z-score [10]: 4.95
PBM binding z-score [11]: 3.36
PBM binding z-score [12]: 5.19
PBM binding z-score [13]: 6.06
PBM binding z-score [14]: 4.04
PBM binding z-score [15]: 4.17
PBM binding z-score [16]: 2.5
PBM binding z-score [17]: 0.503
PBM binding z-score [18]: 2.89

CAAACTAGGTCAAAGGTCAGAGTCGAGCCAACCA
PBM binding z-score [1]: 8.97
PBM binding z-score [2]: 9.43
PBM binding z-score [3]: 6.85
PBM binding z-score [4]: 6.78
PBM binding z-score [5]: 5.97
PBM binding z-score [6]: 6.67
PBM binding z-score [7]: 1.28
PBM binding z-score [8]: 8.46
PBM binding z-score [9]: 3.04
PBM binding z-score [10]: 5.44
PBM binding z-score [11]: 5.01
PBM binding z-score [12]: 8.13
PBM binding z-score [13]: 6.87
PBM binding z-score [14]: 2.57
PBM binding z-score [15]: 9.54
PBM binding z-score [16]: 4.59
PBM binding z-score [17]: 1.56
PBM binding z-score [18]: 2.39

ATATGTAGGTTAGCTGGAGTCATTCAGACTAGGC
PBM binding z-score [1]: 6.03
PBM binding z-score [2]: 6.03
PBM binding z-score [3]: 1.63
PBM binding z-score [4]: 1.57
PBM binding z-score [5]: 0.988
PBM binding z-score [6]: 0.231
PBM binding z-score [7]: -0.186
PBM binding z-score [8]: 0.556
PBM binding z-score [9]: 0.257
PBM binding z-score [10]: 0.61
PBM binding z-score [11]: 0.259
PBM binding z-score [12]: 0.523
PBM binding z-score [13]: 0.683
PBM binding z-score [14]: -0.228
PBM binding z-score [15]: 0.583
PBM binding z-score [16]: 0.807
PBM binding z-score [17]: -0.355
PBM binding z-score [18]: -0.00881

TCTTGTAGATCAAAGCTTAAGAAAGCCGAAGCCT
PBM binding z-score [1]: 1.63
PBM binding z-score [2]: 0.218
PBM binding z-score [3]: -0.031
PBM binding z-score [4]: -0.413
PBM binding z-score [5]: -0.405
PBM binding z-score [6]: -0.275
PBM binding z-score [7]: -0.758
PBM binding z-score [8]: -0.177
PBM binding z-score [9]: -0.517
PBM binding z-score [10]: -0.506
PBM binding z-score [11]: -0.931
PBM binding z-score [12]: -0.422
PBM binding z-score [13]: -0.665
PBM binding z-score [14]: 0.503
PBM binding z-score [15]: -0.173
PBM binding z-score [16]: -0.444
PBM binding z-score [17]: -1.01
PBM binding z-score [18]: -0.74

CCTACTGGGCCATTCAGAGGTCATTGTTCATATG
PBM binding z-score [1]: 4.55
PBM binding z-score [2]: 4.17
PBM binding z-score [3]: 0.178
PBM binding z-score [4]: -0.495
PBM binding z-score [5]: 2.5
PBM binding z-score [6]: 4.71
PBM binding z-score [7]: 2.33
PBM binding z-score [8]: 4.2
PBM binding z-score [9]: 0.216
PBM binding z-score [10]: 2.97
PBM binding z-score [11]: 4.14
PBM binding z-score [12]: 4.19
PBM binding z-score [13]: 2.88
PBM binding z-score [14]: 1.2
PBM binding z-score [15]: 3.37
PBM binding z-score [16]: 3.23
PBM binding z-score [17]: 1.38
PBM binding z-score [18]: 3.59
